Reference: PubChem BioAssay
Values without a mark were called inactive. Entries that show only a call come without a potency. For part of these data: Potency and affinity values are given separately. Activity calls are given as the source filed them. Unless noted, no rule for the calls is given here.

Tests used:
[1] = antimalarial activity against Dd2 strain (AID 2302;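 active = growth inhibition above 50% at the single 2 µM test dose, taken to imply half-maximal potency below 2 µM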); conditions: P. falciparum Dd2 in RBCs, LDH growth readout, 72 h; at 2 µM; stronger effect = higher value
[2] = HepG2 cytotoxicity, primary screen, cytotoxicity control for P. falciparum antimalarial project, cell-based, ATP luminescence (AID 2303;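 active = inhibition above 50%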); conditions: HepG2 viability, 24-48 h, at 10 µM, stronger effect = higher value
[3] = target: L-lactate dehydrogenase (Plasmodium falciparum (isolate CDC / Honduras)) (UniProt Q27743); test: PfLDH activity inhibition – cell lysate, 3D7 strain, counter-screen for P. falciparum growth inhibition project (AID 2304); conditions: P. falciparum 3D7 crude extract, LDH APAD/NBT absorbance; at 2 µM; stronger effect = higher value
[4] = inhibition of 3D7 malaria parasite growth – strain 3D7 (AID 2306); conditions: P. falciparum 3D7 erythrocytic growth, LDH absorbance, 72 h; at 2 µM; stronger effect = higher value
[5] = target: Calcium-dependent protein kinase 1 (Plasmodium falciparum (isolate 3D7)) (UniProt P62344); test: PfCDPK1 kinase inhibitors, biochemical, TCAMS library (AID 1159585; cut-off not given, nearly all actives have IC50 up to about 0.98 µM;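 also: inhibitors leave more ATP so luminescence rises with inhibition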); conditions: recombinant PfCDPK1, Kinase-Glo ATP depletion luminescence
[6] = target: Plasmodium falciparum protein kinase 6 (PK6, PF3D7_1337100) (UniProt Q8IDW1); test: PfPK6 kinase inhibitors, biochemical, TCAMS library (AID 1159586); conditions: recombinant PfPK6, Kinase-Glo ATP depletion luminescence
[7] = target: Protein kinase 7 (PK7), Plasmodium falciparum 3D7 (PF3D7_0213400) (UniProt Q7YTF7); test: inhibition of Plasmodium PK7 catalytic activity – biochemical, TCAMS antimalarial set, Kinase-Glo luminescence (AID 1159587); conditions: recombinant PfPK7, Kinase-Glo ATP depletion luminescence
[8] = target: Calcium-dependent protein kinase 4 (Plasmodium falciparum (isolate 3D7)) (UniProt Q8IBS5); test: PfCDPK4 kinase inhibitors, biochemical, TCAMS library (AID 1159588; cut-off not given, nearly all actives have IC50 up to about 0.91 µM); conditions: recombinant PfCDPK4, Kinase-Glo ATP depletion luminescence
Calcium-dependent protein kinase 4 (Plasmodium falciparum (isolate 3D7)), sequence (Q8IBS5 whole entry, looked up): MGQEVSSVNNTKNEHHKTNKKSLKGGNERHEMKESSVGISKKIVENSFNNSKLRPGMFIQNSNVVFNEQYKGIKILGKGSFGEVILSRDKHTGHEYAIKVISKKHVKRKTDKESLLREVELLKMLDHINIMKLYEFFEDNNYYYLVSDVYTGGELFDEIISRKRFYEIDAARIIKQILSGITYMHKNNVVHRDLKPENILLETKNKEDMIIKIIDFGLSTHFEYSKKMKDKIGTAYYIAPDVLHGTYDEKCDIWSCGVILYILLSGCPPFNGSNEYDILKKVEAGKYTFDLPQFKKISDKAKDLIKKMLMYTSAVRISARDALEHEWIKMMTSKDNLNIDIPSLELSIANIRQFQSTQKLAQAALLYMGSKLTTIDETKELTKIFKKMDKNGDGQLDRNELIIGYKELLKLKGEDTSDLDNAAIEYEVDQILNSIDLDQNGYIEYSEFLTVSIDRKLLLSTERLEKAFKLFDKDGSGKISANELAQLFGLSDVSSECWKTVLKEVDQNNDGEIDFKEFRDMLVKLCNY

Protein kinase 7 (PK7), Plasmodium falciparum 3D7 (PF3D7_0213400), sequence (Q7YTF7 1-343): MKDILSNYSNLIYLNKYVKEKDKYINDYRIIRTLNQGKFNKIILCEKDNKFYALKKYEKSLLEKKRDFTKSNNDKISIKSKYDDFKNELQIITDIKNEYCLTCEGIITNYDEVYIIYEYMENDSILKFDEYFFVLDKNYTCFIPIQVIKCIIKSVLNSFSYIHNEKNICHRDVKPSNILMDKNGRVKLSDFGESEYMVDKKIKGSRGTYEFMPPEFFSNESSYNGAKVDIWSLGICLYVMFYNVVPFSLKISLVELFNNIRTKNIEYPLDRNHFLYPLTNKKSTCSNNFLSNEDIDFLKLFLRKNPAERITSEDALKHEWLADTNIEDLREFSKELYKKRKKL
Calcium-dependent protein kinase 1 (Plasmodium falciparum (isolate 3D7)), sequence (P62344 whole entry, looked up): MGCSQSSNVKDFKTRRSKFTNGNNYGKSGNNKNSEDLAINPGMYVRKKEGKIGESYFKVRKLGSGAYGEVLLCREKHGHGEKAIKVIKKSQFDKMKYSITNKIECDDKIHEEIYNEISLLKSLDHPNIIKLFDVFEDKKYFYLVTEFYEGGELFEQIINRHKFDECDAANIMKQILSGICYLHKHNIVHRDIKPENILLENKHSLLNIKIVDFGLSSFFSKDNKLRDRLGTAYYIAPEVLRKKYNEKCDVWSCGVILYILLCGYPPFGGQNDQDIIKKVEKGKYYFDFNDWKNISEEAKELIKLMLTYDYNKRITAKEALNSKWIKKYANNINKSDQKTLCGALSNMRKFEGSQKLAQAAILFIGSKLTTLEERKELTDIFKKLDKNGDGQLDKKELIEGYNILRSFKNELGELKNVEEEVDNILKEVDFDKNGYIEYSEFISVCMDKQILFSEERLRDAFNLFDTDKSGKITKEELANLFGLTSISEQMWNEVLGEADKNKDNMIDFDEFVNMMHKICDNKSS
L-lactate dehydrogenase (Plasmodium falciparum (isolate CDC / Honduras)), sequence (Q27743 whole entry, looked up): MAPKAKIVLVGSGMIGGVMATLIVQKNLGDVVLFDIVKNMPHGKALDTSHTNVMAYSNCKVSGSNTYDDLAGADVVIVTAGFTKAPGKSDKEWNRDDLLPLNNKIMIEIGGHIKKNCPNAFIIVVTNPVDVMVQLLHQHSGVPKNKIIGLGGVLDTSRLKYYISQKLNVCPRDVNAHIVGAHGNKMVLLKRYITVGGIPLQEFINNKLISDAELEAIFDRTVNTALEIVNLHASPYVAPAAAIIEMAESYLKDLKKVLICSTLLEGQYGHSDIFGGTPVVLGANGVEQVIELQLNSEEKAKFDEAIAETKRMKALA
Plasmodium falciparum protein kinase 6 (PK6, PF3D7_1337100), sequence (Q8IDW1 1-305): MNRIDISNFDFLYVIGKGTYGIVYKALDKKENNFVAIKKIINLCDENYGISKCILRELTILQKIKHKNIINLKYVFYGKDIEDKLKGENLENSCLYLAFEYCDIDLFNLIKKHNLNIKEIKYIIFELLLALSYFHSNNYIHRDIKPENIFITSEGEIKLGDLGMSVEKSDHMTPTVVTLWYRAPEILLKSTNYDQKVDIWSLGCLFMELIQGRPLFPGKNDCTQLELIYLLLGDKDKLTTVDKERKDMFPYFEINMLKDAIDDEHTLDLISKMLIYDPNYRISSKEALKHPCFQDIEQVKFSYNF

| Structure (SMILES) | growth inhibition [1] | inhibition [2] | inhibition [3] [%] | growth inhibition [4] | outcome [5] | outcome [6] | outcome [7] | outcome [8] |
| --- | --- | --- | --- | --- | --- | --- | --- | --- |
| C[C@H](NC(=O)c1c(CN2CCC(N3CCCCC3)CC2)c(-c2ccccc2)nc2cc(O)ccc12)C1CCCCC1 | 72% (active) | 77% (active) | 0 | 99% (active) | inactive | inactive | inactive | inactive |
| O=C(Cc1cccc(OCCCN(Cc2cccc(C(F)(F)F)c2Cl)CC(c2ccccc2)c2ccccc2)c1)NCc1ccco1 | 84% (active) | 2% | -6 | 94% (active) | inactive | inactive | inactive | inactive |
| Cc1cccc2[nH]c(-c3cccc(-c4ccc(CNCc5cccc(N)c5)cc4)c3)nc12 | 93% (active) | 19% | -3 | 101% (active) | inactive | inactive | inactive | inactive |
| COc1cc(Nc2ccnc3ccc(C(F)(F)F)cc23)ccc1OCCCc1ccccc1 | 51% (active) | 11% | -10 | 99% (active) | inactive | inactive | inactive | inactive |
| Nc1cc(-c2ccc(Br)cc2O)nc2ccccc12 | 50% (active) | 23% | 0 | 100% (active) | inactive | inactive | inactive | inactive |
| Cc1ccc(Oc2ccc(CNc3nc(Nc4cccc(F)c4)nc(Nc4cccc(F)c4)n3)cc2)cc1 | -2% | -5% | -2 | 86% (active) | inactive | inactive | inactive | inactive |
| Cc1[nH]c(C)c(-c2ccc(-c3ccc(C#N)cc3)nc2)c(=O)c1Br | 87% (active) | 5% | 7 | 97% (active) | inactive | inactive | inactive | inactive |
| O=C(Nc1cccc(-c2ccc(-c3nc4ccc(C(F)(F)F)cc4[nH]3)cc2)c1)c1ccoc1 | 42% | 76% (active) | -4 | 98% (active) | inactive | inactive | inactive | inactive |
| O=C(/C=C/c1cccc2ccccc12)NCCCCCN1CCC(c2c[nH]c3ccccc23)CC1 | 6% | 55% (active) | -1 | 92% (active) | inactive | inactive | inactive | inactive |
| CCN(C)CCCn1c(N(C)C)nc2cc(-n3cnc4cc(-c5ccc(Cl)cc5)sc4c3=O)ccc21 | 12% | 83% (active) | 5 | 80% (active) | inactive | inactive | inactive | inactive |
| N#Cc1ccccc1Sc1ccccc1C(=O)Nc1ccc2ccccc2n1 | 85% (active) | -3% | 0 | 92% (active) | inactive | inactive | inactive | inactive |
| CC(C)N=C(N)NN=Cc1ccc(Cl)c(Cl)c1 | 12% | -8% | -2 | 101% (active) | inactive | inactive | inactive | inactive |
| CC1CCCN1Cc1cccc(-c2ccc(C(=O)NCCOc3ccccc3)s2)c1 (configuration not stated) | 0% | 26% | -3 | 83% (active) | inactive | inactive | inactive | inactive |
| COc1ccc(-c2cncc3ccc(C(=O)NCc4ccncc4)nc23)cc1 | 98% (active) | 25% | 0 | 100% (active) | inactive | inactive | inactive | inactive |
| CC(C)c1cc(Oc2c(I)cc(CCCc3ncc[nH]3)cc2I)ccc1O | 1% | 28% | 0 | 88% (active) | inactive | inactive | inactive | inactive |
| O=C(NCC(NCCCNc1cc(=O)c2ccccc2[nH]1)c1cc(Br)cc(Br)c1)C1=CCCC1 (configuration not stated) | 48% | -4% | 7 | 96% (active) | inactive | inactive | inactive | inactive |
| CCCC[C@H](NC(=O)O[C@H](COc1ccc(OCc2ccccc2)cc1)C(C)(C)C)C(=O)C(=O)Nc1ccn[nH]1 | 71% (active) | 21% | -1 | 88% (active) | inactive | inactive | inactive | inactive |
| Cc1cc(C2CCN(CCCCNC(=O)c3ccc(NC(=O)c4ccc(Cl)cc4)cc3)CC2)c(C)cc1OCCN(C)C | 77% (active) | 18% | -1 | 100% (active) | inactive | inactive | inactive | inactive |
| Nc1nc(N)c2c(CCc3ccc(Cl)c(Cl)c3)cccc2n1 | 83% (active) | 51% (active) | 6 | 101% (active) | inactive | inactive | inactive | inactive |
| COc1ccc(Nc2nc(NCc3cccc(NS(C)(=O)=O)c3)cc(-c3ccc(OC)cc3)n2)cc1 | 5% | -7% | 5 | 84% (active) | inactive | inactive | inactive | inactive |

| Structure (SMILES) | growth inhibition [1] | inhibition [2] | inhibition [3] [%] | growth inhibition [4] | outcome [5] | outcome [6] | outcome [7] | outcome [8] |
| --- | --- | --- | --- | --- | --- | --- | --- | --- |
| O=C(NCCN1CCOCC1)c1ccc(N2CCC(Oc3ccc4ccccc4c3)CC2)nc1 | 30% | 1% | -3 | 92% (active) | inactive | inactive | inactive | inactive |
| Cc1cc(NS(=O)(=O)c2cccc(C(C)N3CCC(N4CCCC4)CC3)c2)ccc1C(C)C (configuration not stated) | 53% (active) | 30% | -2 | 100% (active) | inactive | inactive | inactive | inactive |
| O=C(Nc1ccc(Cl)c(Cl)c1)N1CCc2ccc(OCCCN3CCCCC3)cc2CC1 | -2% | 27% | -2 | 92% (active) | inactive | inactive | inactive | inactive |
| COc1ccc2ncc(F)c([C@@H](O)CN3CCC(NCc4cc5c(cn4)OCS5)CC3)c2c1 | 98% (active) | 16% | -2 | 103% (active) | inactive | inactive | inactive | inactive |
| COc1cc(Nc2nc(N)n(C(=O)c3ccc4c(c3)OCO4)n2)cc(OC)c1OC | 40% | 60% (active) | 1 | 90% (active) | inactive | inactive | inactive | inactive |
| O=C(O)CNCC(O)c1ccccc1 (configuration not stated) | -5% | 7% | -5 | 96% (active) | inactive | inactive | inactive | inactive |
| CCn1ccc2c(N3CCCC3=O)cc(C(=O)N[C@@H](Cc3ccccc3)[C@H](O)CNCc3cccc(OC)c3)cc21 | 92% (active) | 4% | -5 | 94% (active) | inactive | inactive | inactive | inactive |
| COc1ccc(CNC2CCN(C)CC2)cc1-c1ccc(S(=O)(=O)NCc2ccccc2)c(C)c1 | 98% (active) | 81% (active) | 3 | 100% (active) | inactive | inactive | inactive | inactive |
| CC(C)CN1C(=O)c2ccccc2C(C(=O)Nc2cccc(C#N)c2)C1c1cccs1 (configuration not stated) | 100% (active) | 11% | -4 | 101% (active) | inactive | inactive | inactive | inactive |
| Fc1ccc(C=NNc2ccnc3ccc(C(F)(F)F)cc23)cc1 | 6% | 22% | 4 | 90% (active) | inactive | inactive | inactive | inactive |
| CC(=O)Nc1ccc(S(=O)(=O)N2CCN(c3nc(NC4CCCC4)c4ccccc4n3)CC2)cc1 | 2% | 7% | 1 | 88% (active) | inactive | inactive | inactive | inactive |
| CCc1ccc(NC(=O)N(CCCn2ccnc2)Cc2csc(-c3ccc(CNCc4ccccc4)cc3)n2)cc1 | 39% | 9% | 3 | 103% (active) | inactive | inactive | inactive | inactive |
| COc1ccc(N2CCN(CCCCNC(=O)c3ccc(NC(=O)c4ccc(Cl)cc4)cc3)CC2)c(OC)c1 | 22% | 25% | 6 | 97% (active) | inactive | inactive | inactive | inactive |
| CCCCCCNC(=O)C1Cc2c([nH]c3cc(Cl)ccc23)C2(CCN(Cc3ccccc3)CC2)N1 (configuration not stated) | 56% (active) | 21% | 2 | 90% (active) | inactive | inactive | inactive | inactive |
| O=C(c1ccccc1F)N(Cc1ccc(Cl)cc1)c1ccccn1 | 58% (active) | -3% | 1 | 84% (active) | inactive | inactive | inactive | inactive |
| CN(C)c1ccc(CN2CCC(CNC(=O)c3cc(-c4cccc(F)c4)cs3)C2)cc1 (configuration not stated) | 13% | 48% | 0 | 96% (active) | inactive | inactive | inactive | inactive |
| Cc1cc(N(C)C)nc(Nc2ccc(NC(=O)c3ccc(F)cc3)cc2)n1 | 21% | 8% | -3 | 100% (active) | inactive | inactive | inactive | inactive |
| CN(C)CCNC(=O)[C@H](Cc1ccccc1)NC(=O)c1ccc(O)c(-c2ccc(Cl)c(Cl)c2)c1 | 0% | -1% | -6 | 98% (active) | inactive | inactive | inactive | inactive |
| CC(C)(C)OC(=O)NCc1ccc(Nc2nnc(-c3cccc(OCC(=O)NCc4cc(C(F)(F)F)cc(C(F)(F)F)c4)c3)o2)cc1 | 19% | 32% | 1 | 90% (active) | inactive | inactive | inactive | inactive |
